According to PubChem BioAssay AID1159580 (chemical genetic matrix, 2015):
Hit rate of the full screen: of about 5,500 compounds, about 2,000 (36%) were called active. Not shown: some 18% with an inconclusive outcome. No stated cut-off is given here; in the data, active means normalized growth mostly below about 0.91 (no sharp cut-off); inconclusive means no clear call, values can overlap the other calls; inactive means mostly above about 0.92. The list shows a part of the results.

Assay: chemical genetic growth profiling, strain panel (AID 1159580);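 further: tested at 20 µM; growth read once vehicle control cultures reached saturation at 30 °C; 1 = growth at the plate median or of vehicle wells; lower values mean less growth of the strain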
Settings: growth OD

Measured: normalized growth

CC1=C2CCC3C(CC[C@]4(C)C(=O)CCC34)[C@@]2(C)CCC1=O (some centres not stated)
active: S. cerevisiae deletion strains, locus YLR039C, strain RIC1, hits give low values 0.587 | S. cerevisiae deletion strains, locus YLR262C, strain YPT6 (second series), hits give low values 0.655 | S. cerevisiae deletion strains, locus YLR418C, strain cdc73, hits give low values 0.771 | S. cerevisiae deletion strains, locus YMR223W, strain ubp8, hits give low values 0.9 | S. cerevisiae deletion strains, locus YNL071W, strain lat1, hits give low values 0.863 | S. cerevisiae deletion strains, locus YNL307C, strain MCK1, hits give low values 0.695 | S. cerevisiae deletion strains, locus YNR052C, strain pop2, hits give low values 0.89 | S. cerevisiae deletion strains, locus YOR184W, strain ser1, hits give low values 0.719 | S. cerevisiae deletion strains, locus YPL078C, strain atp4, hits give low values 0.887
inactive: S. cerevisiae deletion strains, locus YJR075W, strain HOC1, hits give low values 0.968 | S. cerevisiae deletion strains, locus YKL009W, strain mrt4, hits give low values 0.948 | S. cerevisiae deletion strains, locus YKL068W, hits give low values 0.985 | S. cerevisiae deletion strains, locus YKL085W, strain MDH1 (second series), hits give low values 0.983 | S. cerevisiae deletion strains, locus YKL085W, strain MDH1, hits give low values 0.983 | S. cerevisiae deletion strains, locus YKL160W, strain elf1, hits give low values 0.936 | S. cerevisiae deletion strains, locus YKL190W, strain CNB1, hits give low values 0.98 | S. cerevisiae deletion strains, locus YKR001C, strain vps1, hits give low values 0.9 | S. cerevisiae deletion strains, locus YKR026C, strain gcn3, hits give low values 0.998 | S. cerevisiae deletion strains, locus YKR091W, strain srl3, hits give low values 0.985 | S. cerevisiae deletion strains, locus YLL001W, strain dnm1, hits give low values 0.937 | S. cerevisiae deletion strains, locus YLL026W, hits give low values 0.994 | S. cerevisiae deletion strains, locus YLL041C, strain sdh2, hits give low values 0.984 | S. cerevisiae deletion strains, locus YLR027C, strain aat2, hits give low values 0.948 | S. cerevisiae deletion strains, locus YLR058C, strain SHM2, hits give low values 0.976 | S. cerevisiae deletion strains, locus YLR102C, strain apc9, hits give low values 0.977 | S. cerevisiae deletion strains, locus YLR113W, strain HOG1, hits give low values 0.974 | S. cerevisiae deletion strains, locus YLR221C, strain rsa3, hits give low values 0.994 | S. cerevisiae deletion strains, locus YLR258W, strain gsy2, hits give low values 0.959 | S. cerevisiae deletion strains, locus YLR262C, strain YPT6, hits give low values 0.613 | S. cerevisiae deletion strains, locus YLR268W, strain sec22, hits give low values 1.02 | S. cerevisiae deletion strains, locus YLR320W, strain mms22, hits give low values 0.94 | S. cerevisiae deletion strains, locus YLR330W, strain CHS5, hits give low values 0.982 | S. cerevisiae deletion strains, locus YLR342W, strain FKS1 (second series), hits give low values 0.811 | S. cerevisiae deletion strains, locus YLR342W, strain FKS1, hits give low values 0.951 | S. cerevisiae deletion strains, locus YLR357W, strain rsc2, hits give low values 1.01 | S. cerevisiae deletion strains, locus YLR370C, strain arc18, hits give low values 0.986 | S. cerevisiae deletion strains, locus YLR371W, strain rom2, hits give low values 0.983 | S. cerevisiae deletion strains, locus YLR384C, strain iki3, hits give low values 0.983 | S. cerevisiae deletion strains, locus YML016C, strain PPZ1, hits give low values 0.965 | S. cerevisiae deletion strains, locus YML032C, strain rad52, hits give low values 0.966 | S. cerevisiae deletion strains, locus YML120C, strain ndi1, hits give low values 0.955 | S. cerevisiae deletion strains, locus YML124C, strain tub3, hits give low values 0.969 | S. cerevisiae deletion strains, locus YMR058W, strain fet3, hits give low values 0.976 | S. cerevisiae deletion strains, locus YMR078C, strain ctf18, hits give low values 0.953 | S. cerevisiae deletion strains, locus YMR125W, strain sto1, hits give low values 0.993 | S. cerevisiae deletion strains, locus YMR129W, hits give low values 0.993 | S. cerevisiae deletion strains, locus YMR205C, strain PFK2, hits give low values 0.9 | S. cerevisiae deletion strains, locus YMR231W, strain pep5, hits give low values 0.976 | S. cerevisiae deletion strains, locus YMR263W, strain SAP30, hits give low values 0.971 | S. cerevisiae deletion strains, locus YMR307W, strain GAS1, hits give low values 0.759 | S. cerevisiae deletion strains, locus YNL067W, strain RPL9B, hits give low values 0.987 | S. cerevisiae deletion strains, locus YNL128W, strain TEP1, hits give low values 0.99 | S. cerevisiae deletion strains, locus YNL153C, strain GIM3, hits give low values 0.99 | S. cerevisiae deletion strains, locus YNL183C, strain NPR1, hits give low values 0.839 | S. cerevisiae deletion strains, locus YNL209W, strain ssb2, hits give low values 0.962 | S. cerevisiae deletion strains, locus YNL233W, strain BNI4, hits give low values 0.962 | S. cerevisiae deletion strains, locus YNL248C, strain rpa49, hits give low values 1.01 | S. cerevisiae deletion strains, locus YNL250W, strain rad50, hits give low values 0.951 | S. cerevisiae deletion strains, locus YNL271C, strain bni1, hits give low values 0.957 | S. cerevisiae deletion strains, locus YNL298W, strain CLA4, hits give low values 0.929 | S. cerevisiae deletion strains, locus YNL322C, strain KRE1 (second series), hits give low values 0.986 | S. cerevisiae deletion strains, locus YNL322C, strain KRE1, hits give low values 0.983 | S. cerevisiae deletion strains, locus YNR049C, strain mso1, hits give low values 0.997 | S. cerevisiae deletion strains, locus YOL006C, strain TOP1, hits give low values 0.729 | S. cerevisiae deletion strains, locus YOL012C, strain htz1 1.08 | S. cerevisiae deletion strains, locus YOL147C, strain pex11, hits give low values 0.959 | S. cerevisiae deletion strains, locus YOR001W, strain rrp6, hits give low values 1.01 | S. cerevisiae deletion strains, locus YOR061W, strain CKA2, hits give low values 0.979 | S. cerevisiae deletion strains, locus YOR069W, strain VPS5, hits give low values 0.973 | S. cerevisiae deletion strains, locus YOR070C, strain gyp1, hits give low values 0.959 | S. cerevisiae deletion strains, locus YOR080W, strain dia2, hits give low values 0.995 | S. cerevisiae deletion strains, locus YOR083W, strain WHI5, hits give low values 0.915 | S. cerevisiae deletion strains, locus YOR106W, strain vam3, hits give low values 0.944 | S. cerevisiae deletion strains, locus YOR136W, strain idh2, hits give low values 0.961 | S. cerevisiae deletion strains, locus YOR144C, strain elg1, hits give low values 0.958 | S. cerevisiae deletion strains, locus YOR231W, strain MKK1, hits give low values 0.955 | S. cerevisiae deletion strains, locus YOR265W, strain rbl2, hits give low values 0.985 | S. cerevisiae deletion strains, locus YOR270C, strain vph1, hits give low values 0.844 | S. cerevisiae deletion strains, locus YOR290C, strain snf2, hits give low values 0.898 | S. cerevisiae deletion strains, locus YOR316C, strain cot1, hits give low values 0.98 | S. cerevisiae deletion strains, locus YPL051W, strain arl3, hits give low values 0.921 | S. cerevisiae deletion strains, locus YPL055C, strain LGE1, hits give low values 0.871 | S. cerevisiae deletion strains, locus YPL106C, strain sse1, hits give low values 1 | S. cerevisiae deletion strains, locus YPL240C, strain hsp82, hits give low values 0.987 | S. cerevisiae deletion strains, locus YPL241C, strain CIN2, hits give low values 0.986 | S. cerevisiae deletion strains, locus YPL256C, strain CLN2, hits give low values 0.927 | S. cerevisiae deletion strains, locus YPR119W, strain clb2, hits give low values 0.979 | S. cerevisiae deletion strains, locus YPR141C, strain kar3, hits give low values 0.951 | S. cerevisiae deletion strains, locus YPR163C, strain tif3, hits give low values 0.927 | S. cerevisiae deletion strains, locus YPR167C, strain met16, hits give low values 0.972 | S. cerevisiae deletion strains, strain wtn01, hits give low values 0.964 | S. cerevisiae strains, strain wild type, hits give low values 0.942
